From PubChem
CYP2C19 activ = human CYP2C19 activators, primary screen, biochemical, luminescence. recombinant CYP2C19, luciferin-H EGE luminescence; active compounds read high; 0 = fully inhibited enzyme, 1 = untreated enzyme. activation factor at 5 µM. 96,000 tested, under 10 active. AID 1025, 2008. Cytochrome P450 2C19 (Homo sapiens), P33261;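 active = activation factor of at least 2 at 5 µM in the primary screen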;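 note: 0 = wells with 2.5 mM tranylcypromine and 1 = vehicle-only wells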
Target sequence (P33261 whole entry, looked up): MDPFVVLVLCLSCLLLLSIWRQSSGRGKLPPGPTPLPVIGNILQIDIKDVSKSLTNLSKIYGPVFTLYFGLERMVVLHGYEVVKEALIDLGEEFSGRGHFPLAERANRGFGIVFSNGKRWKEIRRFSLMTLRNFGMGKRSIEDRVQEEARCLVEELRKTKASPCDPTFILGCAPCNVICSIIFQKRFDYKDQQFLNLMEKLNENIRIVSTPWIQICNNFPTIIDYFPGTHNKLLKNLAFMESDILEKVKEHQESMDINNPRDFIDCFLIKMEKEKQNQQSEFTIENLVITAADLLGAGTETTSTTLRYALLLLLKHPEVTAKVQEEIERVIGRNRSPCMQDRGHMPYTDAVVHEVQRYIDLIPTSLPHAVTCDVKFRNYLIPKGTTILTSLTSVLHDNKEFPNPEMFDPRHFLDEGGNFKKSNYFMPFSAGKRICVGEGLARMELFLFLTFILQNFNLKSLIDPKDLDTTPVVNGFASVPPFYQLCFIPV
PLAP act = PLAP enzyme activators, biochemical, luminescence, HTS | Alkaline phosphatase, placental type (Homo sapiens), P05187 | purified PLAP enzyme, luminescent substrate read-out; active compounds read high | activation fold at 20 µM | 1.2% of 96,000 active | AID 696, 2007; in the data active = activation fold above about 2
CYP2C9 inh = blockers of cytochrome P450 2C9 activity – biochemical, luminescence, ADME assay, primary screen | CYP2C9 Supersomes, luciferin-H conversion | inhibition, % at 5 µM | 20% of 96,000 active;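 active = blocking of liver enzyme CYP2C9 beyond about 50% at 5 µM, limit read from the data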
CYP2C19 inh = blockers of cytochrome P450 2C19 activity – biochemical, luminescence, ADME assay, primary screen. CYP2C19 Supersomes, luciferin-H EGE luminescence, 30 min. 21% of 96,000 active. inhibition, % at 5 µM;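 active = CYP2C19 inhibition above a set limit at 5 µM in the primary screen, cut at about 50% in these data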;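 note: plate controls were negative control wells for no effect and 2.5 mM tranylcypromine positive control for full effect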
CYP2C9 activ = human CYP2C9 activators, primary screen, biochemical, luminescence; Cytochrome P450 2C9 (Homo sapiens), P11712; recombinant CYP2C9, luciferin-H conversion; active compounds read high; factor 1 = untreated enzyme, 0 = blocked; activation factor at 5 µM; 1.4% of 96,000 active; AID 1024, 2008;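 active = activation factor of 2 or more for CYP2C9 at a 5 µM dose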;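 note: 0 = sulfaphenazole-blocked wells and 1 = vehicle-only wells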
An asterisk follows results filed as active. Only some compounds are listed: those with a hit (about 31% of all), similar ones and a draw of the others.

SMILES	CYP2C19 activ	PLAP act	CYP2C9 inh	CYP2C19 inh	CYP2C9 activ
COc1cccc2sc(NC(=O)c3ccc(S(=O)(=O)N4CCOCC4)cc3)nc12	0.4	1	86*	64*	0.1
Cc1c(Br)c([N+](=O)[O-])nn1CC(=O)NCc1ccccn1	1	1	-3	-2	1
CC(=O)c1cccc(-n2nnnc2SCC(=O)Nc2ccccc2N2CCCCC2)c1	0	1.5	87*	96*	0.1
COC(=O)c1sc2ccccc2c1NC(=O)c1cccs1	0.7	1.1	60*	35	0.4
O=C(Cn1nnc2ccccc21)NCc1ccccc1	0.8	0.9	-14	24	1.1
CCOc1ccc(N2CC(C(=O)Nc3ccc(S(=O)(=O)N4CCOCC4)cc3)CC2=O)cc1 (configuration not stated)	0.8	1.7	57*	22	0.4
O=C(NCCc1ccc(Cl)cc1)C1CCCN(S(=O)(=O)c2cnc[nH]2)C1 (configuration not stated)	0.1	1.3	86*	92*	0.1
O=C(Nc1ccc2c(c1)OCO2)C1CCN(S(=O)(=O)c2cccs2)CC1	0.7	0.9	36	29	0.6
CC1CCCCC1NC(=O)C1CCN(C(=O)c2sccc2-n2cccc2)CC1 (configuration not stated)	0.8	1.2	7	20	0.9
O=[N+]([O-])c1cccc(/C=C/c2nc3ccc([N+](=O)[O-])cc3[nH]2)c1	0.9	0.9	4	9	1
NC(=O)c1ccccc1N/C=C/C(=O)c1ccccc1	0.3	1	45	74*	0.6
CC(=O)Nc1cc(S(=O)(=O)Nc2ccc(C)cc2)c(C)cc1C	0.9	0.9	19	13	0.8
CCOC(=O)c1c(N)ssc1=S	0.7	1.4	66*	26	0.3
O=C(Nn1c(C2CC2)nc2ccccc2c1=O)c1ccco1	0.8	0.9	15	18	0.8
COc1ccc(S(=O)(=O)Nc2ccc(F)c(F)c2)cc1Cl	0.4	1.3	34	61*	0.7
CCn1cc([N+](=O)[O-])c(C(=O)Nc2ccc3c(c2)OCCO3)n1	0.5	1	4	49	1
CC(C)NC(=O)N1CCOCCOCCN(C(=O)NC(C)C)CCOCCOCC1	1	0.9	9	-4	0.9
CC(C)c1nc(=S)c2ccccc2[nH]1	0.4	1.1	53*	63*	0.5
COC(=O)C1=C(N)Oc2cc(C)n(C)c(=O)c2C1c1ccc(Cl)cc1 (configuration not stated)	1.1	0.9	-25	-6	1.3
Cc1cc2oc(=O)cc(CN3CCN(C/C=C/c4ccccc4)CC3)c2cc1O	0.5	1.7	84*	45	0.2
COc1ccccc1-n1c(SCC(=O)NC2CCCCC2)nc2c(c1=O)SCC2	0.9	0.9	2	12	1
O=C(Nc1ccc(Cl)cc1)N(Cc1cccs1)Cc1cccs1	0.8	0.9	38	23	0.6
COC(=O)c1c(-c2cccs2)csc1NC(=O)CN1CCOCC1	0.1	1.5	96*	94*	0
CS(=O)(=O)N1N=C(c2ccc(Cl)cc2)CC1c1cccs1 (configuration not stated)	0.1	0.7	56*	94*	0.4
Cc1ccc(S(=O)(=O)n2nc(-c3ccco3)nc2SCc2ccccc2)cc1	0.5	1.1	70*	55*	0.3
SMILES	CYP2C19 activ	PLAP act	CYP2C9 inh	CYP2C19 inh	CYP2C9 activ
CC1(C)CC2CC(C)(CN2C(=O)CCCN2C(=O)c3ccccc3C2=O)C1 (configuration not stated)	0.1	1.5	8	86*	0.9
Nc1ccc2nn(-c3cccc4ccccc34)nc2c1	0.5	0.9	51*	49	0.5
CC1CCCC(C)N1C(=O)CSc1nnc(-c2c[nH]c3ccccc23)o1 (configuration not stated)	0.7	1	-8	28	1.1
Cc1nc2ccccc2n1S(=O)(=O)c1ccc(S(=O)(=O)N2CCCCCC2)cc1	0.9	1.5	26	11	0.7
Cn1c(=O)n(C)c2cc([N+](=O)[O-])c(N3CCN(C(=O)c4ccc(Cl)cc4)CC3)cc21	1	0.9	27	2	0.7
COc1ccc(S(=O)(=O)N2CCN(c3c(C)cccc3C)CC2)cc1OC	0	1.6	94*	99*	0.1
Cc1ccc(-n2nnnc2SCCNS(=O)(=O)c2ccccc2)cc1C	0.3	0.5	-96	75*	2*
CCn1c(=O)c2cc(C(=O)Nc3cc(C)on3)sc2c2ccccc21	1	0.9	-113	-4	2.1*
CCn1c(/C=N/n2cnnc2)nc2ccccc21	0.8	0.9	0	22	1
COC(=O)C(Sc1nc(C)cc(C)c1C#N)c1ccccc1 (configuration not stated)	0.5	0.8	46	54*	0.5
Cc1ccc(S(=O)(=O)Cn2nnnc2C(c2ccccc2)N2CCN(c3ncccn3)CC2)cc1 (configuration not stated)	0	1.7	94*	98*	0.1
O=C(NCCCn1ccnc1)c1noc2c1CCc1ccccc1-2	0.2	1	50*	83*	0.5
Cc1cc(NC(=O)COC(=O)c2cc3c(s2)CCC(C)C3)no1 (configuration not stated)	0.7	0.9	32	28	0.7
COc1ccc(NC(=O)CC2Oc3ccccc3NC2=O)cc1 (configuration not stated)	0.8	1.1	4	23	1
CCOC(=O)NC(Nc1nnc(SCC)s1)(C(F)(F)F)C(F)(F)F	0.8	0.8	41	17	0.6
COC(=O)C1C2C=CC3(CN(CC4CCCO4)C(=O)C13)O2 (configuration not stated)	1	1.4	-11	-1	1.1
Cc1ccc(N=Cc2c(O)n(-c3cc(Cl)ccc3N3CCOCC3)c(=O)c3ccccc23)cc1C	1	1.5	24	-4	0.8
Cc1ccc(S(=O)(=O)c2c(N)n(Cc3ccco3)c3nc4ccccc4nc23)cc1C	0.5	1.5	65*	54*	0.4
Cn1c(SCc2nnc(-c3ccccc3Br)o2)nc2sc3c(c2c1=O)CCC3	0.2	1.5	94*	77*	0.1
CC(C)N=C(NC#N)SCc1ccccc1F	0.2	1.2	49	85*	0.5
